Records with an inconclusive call do not appear. A call without a number means that no potency is given here. Calls of active or inactive are those of the source. Unless noted, calls follow the shape of the full dose curve.
Key:
[1] = Primary qHTS for inhibitors of SARS-S pseudo-typed particle cell entry (AID 1479145); conditions: outcome: dose series up to 57.1 µM unless noted; also: nearly all actives have a fitted effect of over 45% in size; also: potency is read from the fitted curve at half-maximal effect
[2] = Primary qHTS for Huh7 cytotoxicity: counterscreen for inhibitors of MERS-S pseudotyped particle cell entry (AID 1479147); conditions: outcome: dose series up to 57.1 µM unless noted; also: potency is read from the fitted curve at half-maximal effect
[3] = Primary qHTS for inhibitors of MERS-S pseudo-typed particle cell entry (AID 1479149); conditions: outcome: dose series up to 57.1 µM unless noted; also: nearly all actives have a fitted effect of over 60% in size; also: potency is read from the fitted curve at half-maximal effect
[4] = Primary qHTS for Vero E6 cytotoxicity: counterscreen for inhibitors of SARS-S pseudo-typed particle cell entry (AID 1479150); conditions: outcome: dose series up to 57.1 µM unless noted
[5] = Primary qHTS to identify inhibitors of SARS-CoV-2 cell entry (AID 1645846); conditions: SARS-CoV-2 pseudovirus cell entry assay, luminescence; activity change, negative = inhibition: at 57.1 µM (top of the series) unless noted; also: nearly all actives have a fitted effect of over 45% in size; also: potency is read from the fitted curve at half-maximal effect
Outline: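 Data are normalized to wells receiving SARS-CoV-2-S pseudoparticles and those given bald particles. Entry signal was luciferase luminescence in stable hACE2 Expi293F cells, 48 hr post-infection, after 1 hr compound pretreatment.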

[6] = molecular target: Bile acid receptor (Homo sapiens) (UniProt Q96RI1); experiment: qHTS assay for small molecule agonists of farnesoid X receptor signaling (AID 588527); conditions: HEK293T FXR-UAS-bla, beta-lactamase ratio, 16 h; stronger effect = higher value
Outline: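 FXR-UAS-bla HEK293T cells (10% dialyzed FBS) preincubated 5-7 h at 37 C, then compounds at up to 92 uM for 16 h at 37 C. CCF4 beta-lactamase read-out after 2 h RT. Normalized to chenodeoxycholic acid (100 uM) and DMSO; Hill fit gave EC50 and efficacy.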

[7] = molecular target: Peroxisome proliferator-activated receptor delta (Homo sapiens) (UniProt Q03181); experiment: qHTS assay for small molecule agonists of peroxisome proliferator-activated receptor delta signaling (AID 588534)
Outline: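 Titration series tested in agonist mode on beta-lactamase reporter cells; 18 hrs at 37 C after a 5 hr pre-incubation. Readout: CCF4 fluorescence, 2 hrs RT. Hill equation gives EC50 and maximal response.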

[8] = KB-8-5-11 P-gp reporter qHTS against the NCATS DSHEA and TCM libraries (AID 1919977; active = well fitted curve in the direction sought with a large enough effect; an effect the other way counts as inactive or inconclusive)
Outline: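 Cells were seeded, allowed ~4 h to attach, dosed by pin tool (substance titrations), incubated ~72 h at 37C, then lysed with CellTiter-Glo for 30 min at room temperature before luminescence reading.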

[9] = molecular target: Glutathione peroxidase 1 (Homo sapiens) (UniProt P07203); experiment: Primary qHTS Assay for Inhibitors of Recombinant Selenoprotein Glutathione Peroxidase 1 (GPX1) (AID 1845191; active = well fitted curve in the direction sought with a large enough effect; an effect the other way counts as inactive or inconclusive; also: nearly all actives have a fitted effect of over 65% in size)
Outline: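 GR-coupled readout: NADPH consumption tracked by fluorescence, ex 340/em 450 nm, at t=0 and after 15 min at RT. Final mix 10 nM GPX1, 1 mM GSH, 0.5 mM CHP, 0.5 mM NADPH, 100 nM GR, 0.01% BSA, following 30 min enzyme–compound preincubation.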

Sequence of Glutathione peroxidase 1 (Homo sapiens) (P07203 whole entry, looked up): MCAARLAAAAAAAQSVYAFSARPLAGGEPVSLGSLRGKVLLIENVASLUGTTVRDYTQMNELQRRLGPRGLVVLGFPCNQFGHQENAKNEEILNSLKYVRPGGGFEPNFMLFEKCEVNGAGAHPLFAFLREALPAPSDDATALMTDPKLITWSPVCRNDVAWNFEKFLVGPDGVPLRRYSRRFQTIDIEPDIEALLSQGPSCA
Sequence of Bile acid receptor (Homo sapiens) (Q96RI1 whole entry, looked up): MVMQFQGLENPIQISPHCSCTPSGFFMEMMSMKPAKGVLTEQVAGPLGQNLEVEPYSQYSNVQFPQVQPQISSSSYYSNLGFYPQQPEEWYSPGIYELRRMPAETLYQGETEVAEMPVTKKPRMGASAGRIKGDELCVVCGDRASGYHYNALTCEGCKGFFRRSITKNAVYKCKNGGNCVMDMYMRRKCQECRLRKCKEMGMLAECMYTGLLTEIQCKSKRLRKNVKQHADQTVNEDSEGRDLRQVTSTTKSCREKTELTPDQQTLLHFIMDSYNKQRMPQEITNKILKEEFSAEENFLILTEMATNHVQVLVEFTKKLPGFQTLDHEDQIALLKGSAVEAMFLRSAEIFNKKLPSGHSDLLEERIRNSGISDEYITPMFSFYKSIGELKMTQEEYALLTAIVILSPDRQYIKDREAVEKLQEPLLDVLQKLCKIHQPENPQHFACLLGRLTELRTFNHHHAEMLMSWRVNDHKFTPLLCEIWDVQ
Sequence of Peroxisome proliferator-activated receptor delta (Homo sapiens) (Q03181 whole entry, looked up): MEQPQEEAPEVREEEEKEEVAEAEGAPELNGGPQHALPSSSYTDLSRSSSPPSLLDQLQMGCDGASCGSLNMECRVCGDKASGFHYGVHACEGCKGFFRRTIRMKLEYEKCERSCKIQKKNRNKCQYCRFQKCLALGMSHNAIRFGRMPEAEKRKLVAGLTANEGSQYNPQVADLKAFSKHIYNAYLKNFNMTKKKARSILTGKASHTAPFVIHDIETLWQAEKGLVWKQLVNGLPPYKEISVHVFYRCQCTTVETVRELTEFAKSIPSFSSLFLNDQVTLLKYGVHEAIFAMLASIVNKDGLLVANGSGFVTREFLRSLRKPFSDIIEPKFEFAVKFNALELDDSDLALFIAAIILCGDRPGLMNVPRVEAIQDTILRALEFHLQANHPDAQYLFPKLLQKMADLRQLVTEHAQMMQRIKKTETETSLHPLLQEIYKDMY

## CC[C@H]1CN2CCc3cc(OC)c(OC)cc3C2C[C@@H]1CC1NCCc2cc(OC)c(OC)cc21 (some centres not stated)
[1]
  Potency: 5.62 µM (active)
[2]
  Potency: 17.8 µM (active)
[3]
  Potency: 5.62 µM (active)
[4]
  Potency: inactive
[5]
  Potency: 1.78 µM (active)

## CC1=CCC(C(C)(C)O)CC1 (configuration not stated)
[6]
  activation: -1.09% (inactive)
[7]
  outcome: inactive
[1]
  Potency: inactive
[2]
  Potency: inactive
[3]
  Potency: inactive
[4]
  Potency: inactive
[8]
  Potency: inactive

## CNC(C)CC1CCCC1 (configuration not stated)
[1]
  Potency: inactive
[2]
  Potency: inactive
[3]
  Potency: inactive
[4]
  Potency: inactive
[5]
  Potency: inactive
[9]
  Potency: inactive

## NC(N)=NCCC[C@@H](N)C(=O)N[C@@H](CCCN=C(N)N)C(=O)N1CCC[C@H]1C(=O)N1C[C@H](O)C[C@H]1C(=O)NCC(=O)N[C@@H](Cc1cccs1)C(=O)N[C@@H](CO)C(=O)N1Cc2ccccc2C[C@@H]1C(=O)N1[C@H](C(=O)N[C@@H](CCCN=C(N)N)C(=O)O)C[C@@H]2CCCC[C@@H]21
[1]
  Potency: inactive
[2]
  Potency: inactive
[3]
  Potency: inactive
[4]
  Potency: inactive
[5]
  Potency: inactive

## COC(=S)NCCn1c([N+](=O)[O-])cnc1C
[1]
  Potency: inactive
[2]
  Potency: inactive
[3]
  Potency: inactive
[4]
  Potency: inactive
[5]
  activity change, negative = inhibition: -22.7%

## N[C@@H]1CCCCN(c2c(F)cc3c(=O)c(C(=O)O)cn(C4CC4)c3c2Cl)C1
[1]
  Potency: inactive
[2]
  Potency: inactive
[3]
  Potency: inactive
[4]
  Potency: inactive
[5]
  activity change, negative = inhibition: -8.2%

## CC(C)=C/C(C)=N\Nc1nncc2ccccc12
[1]
  Potency: inactive
[2]
  Potency: inactive
[3]
  Potency: inactive
[5]
  Potency: inactive

## O=C(O[C@H]1C[N+]2(CCCOc3ccccc3)CCC1CC2)C(O)(c1cccs1)c1cccs1
[1]
  Potency: inactive
[2]
  Potency: inactive
[3]
  Potency: inactive
[4]
  Potency: inactive
[5]
  activity change, negative = inhibition: -28.6%

## CCCN(CC)C(CC)C(=O)Nc1c(C)cccc1C (configuration not stated)
[1]
  Potency: inactive
[2]
  Potency: inactive
[3]
  Potency: inactive
[4]
  Potency: inactive
[5]
  activity change, negative = inhibition: -22.8%

## CCCCC(=O)O[C@]1(C(=O)COC(C)=O)CC[C@H]2[C@@H]3CCC4=CC(=O)C=C[C@]4(C)[C@H]3[C@@H](O)C[C@@]21C
[1]
  Potency: inactive
[2]
  Potency: inactive
[3]
  Potency: inactive
[4]
  Potency: inactive
[5]
  activity change, negative = inhibition: -22.7%

From PubChem BioAssay (NCATS)
